Where a name gives a salt, the structure may show the parent alone.
These compounds were tested on HCC1569 (assay: H1.0 immunofluorescence intensity relative to DMSO (% of DMSO); higher = stronger H1.0 induction, active = 140 or more). Settings: concentration: 10 µM; 24 h.
In short: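 H1.0 nuclear intensity or cell number is expressed as percent of the plate control, with the median of replicates taken. HCC1569 and TDF cells were treated with compounds at 10 µM for 24 h at 37 °C, in triplicate, then fixed and immunostained for H1.0 with DAPI as a nuclear stain. HCC1569 values were smoothed to correct for positional effects.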
With `CC1(NCC(O)COc2cccc3[nH]ccc23)CCC(C(C)(C)NC(=O)CBr)CC1` (stereo not drawn) [Pindobind-5HT1A] the H1.0 immunofluorescence intensity was 178 (active).
With `CC12CCC(=O)C=C1CCC1C2C(O)CC2(C)C1CCC2(O)C(=O)COC(=O)CCC(=O)[O-].[Na+]` (stereo not drawn) [Hydrocortisone 21-hemisuccinate sodium] the H1.0 immunofluorescence intensity was 125 (inactive).
With `O=C(NCCNCC(O)COc1ccc(O)cc1)N1CCOCC1.O=C(O)C=CC(=O)O` (stereo not drawn) [Xamoterol hemifumarate] the H1.0 immunofluorescence intensity was 109 (inactive).
`Cc1[nH]c(=O)c(C#N)cc1-c1ccncc1` [Milrinone] was tested, and the H1.0 immunofluorescence intensity was 103 (inactive).
`CC(=O)NC(CSCC=C(C)CCC=C(C)CCC=C(C)CCC=C(C)C)C(=O)O` (stereo not drawn) was tested, and the H1.0 immunofluorescence intensity was 95.9 (inactive).
In the case of `Cl.Fc1ccc(C(OCCCc2cnc[nH]2)c2ccc(F)cc2)cc1`, the H1.0 immunofluorescence intensity is reported as 99.8 (inactive).
For `N#CC(=Cc1ccc(O)cc1)C(N)=C(C#N)C#N`, the H1.0 immunofluorescence intensity was 110 (inactive).
For `O=C(c1ccc2c(c1)OCCO2)N1CCCCC1`, the H1.0 immunofluorescence intensity was 107 (inactive).
`Nc1sc2c(c1C(=O)c1ccc(Cl)cc1)CCCC2` was tested, and the H1.0 immunofluorescence intensity was 98.9 (inactive).
In the case of `N#Cc1c(NC(=O)c2cccc3ccccc23)sc2c1CCCC2` [JNK Inhibitor IX], the H1.0 immunofluorescence intensity is reported as 170 (active).
For `CCCCCC=CCC=CCCCCCCCC(N)=O` [Linoleamide], the H1.0 immunofluorescence intensity was 99.2 (inactive).
In the case of `NC1CONC1=O` [L-Cycloserine], the H1.0 immunofluorescence intensity is reported as 84.8 (inactive).
In the case of `O=S(=O)(c1cccc2cnccc12)N1CCCNCC1`, the H1.0 immunofluorescence intensity is reported as 98.2 (inactive).
With `NC(=O)c1nnn(Cc2cc(Cl)c(C(=O)c3ccc(Cl)cc3)c(Cl)c2)c1N` the H1.0 immunofluorescence intensity was 151 (active).
With `Cl.O=c1cc(N2CCOCC2)oc2c(-c3ccccc3)cccc12` [LY-294,002 hydrochloride] the H1.0 immunofluorescence intensity was 131 (inactive).
For `NC(N)=S` [Thiourea], the H1.0 immunofluorescence intensity was 99.6 (inactive).
`CC1(C)SC2C(NC(=O)C(N)c3ccccc3)C(=O)N2C1C(=O)O` (stereo not drawn) [Ampicillin] was tested, and the H1.0 immunofluorescence intensity was 108 (inactive).
In the case of `CCn1cc(C(=O)O)c(=O)c2cc(F)c(N3CCNCC3)nc21` [Enoxacin], the H1.0 immunofluorescence intensity is reported as 106 (inactive).
`CC(=O)Oc1ccc(C(c2ccc(OC(C)=O)cc2)c2ccccn2)cc1` [Bisacodyl] was tested, and the H1.0 immunofluorescence intensity was 125 (inactive).
In the case of `CC(=O)OCC1=C(C(=O)[O-])N2C(=O)C(NC(=O)Cc3cccs3)C2SC1.[Na+]` (stereo not drawn) [Cephalothin sodium], the H1.0 immunofluorescence intensity is reported as 89.2 (inactive).
With `CC(C)=CCC(O)C1=CC(=O)c2c(O)ccc(O)c2C1=O` (stereo not drawn) [Shikonin] the H1.0 immunofluorescence intensity was 111 (inactive).
`O=C1c2c(O)cc(O)cc2O[C@H](c2cc(O)c(O)c(O)c2)[C@H]1O` was tested, and the H1.0 immunofluorescence intensity was 93.3 (inactive).
`COc1cc2c(cc1-c1c(C)noc1C)ncc1[nH]c(=O)n([C@H](C)c3ccccn3)c12` was tested, and the H1.0 immunofluorescence intensity was 218 (active).
`COc1cc(-c2oc3cc(O)cc(O)c3c(=O)c2OC2OC(CO)C(O)C(O)C2O)cc(OC)c1O` (stereo not drawn) [Syringetine-3-glucoside] was tested, and the H1.0 immunofluorescence intensity was 90.4 (inactive).
In the case of `O=C(O)C1CCCNC1` (racemic), the H1.0 immunofluorescence intensity is reported as 92.1 (inactive).
For `CC(C)c1cccc(C(C)C)c1N1C(=O)c2ccc(O)cc2C1=O`, the H1.0 immunofluorescence intensity was 162 (active).
For `COC(=O)[C@@H](N)Cc1ccc(O)c(O)c1.Cl` [L-3,4-Dihydroxyphenylalanine methyl ester hydrochloride], the H1.0 immunofluorescence intensity was 96.8 (inactive).
For `CC1OC(OC2C(Oc3cc(O)c4c(=O)c(O)c(-c5ccc(O)cc5)oc4c3)OC(CO)C(O)C2O)C(O)C(O)C1O` (stereo not drawn) [Kaempferol-7-neohesperidoside], the H1.0 immunofluorescence intensity was 87.9 (inactive).
`O=c1cc(N2CCOCC2)oc2c1ccc1ccccc12` [DNA-PK Inhibitor II] was tested, and the H1.0 immunofluorescence intensity was 112 (inactive).
`CC1(C(=O)O)CCC2(C)CCC3(C)C(=CC(=O)C4C5(C)CCC(O)C(C)(C)C5CCC43C)C2C1` (stereo not drawn) was tested, and the H1.0 immunofluorescence intensity was 84.4 (inactive).
For `COc1cc2c(cc1OC)-c1cc(=Nc3c(C)cc(C)cc3C)n(C)c(=O)n1CC2.Cl` [Trequinsin hydrochloride], the H1.0 immunofluorescence intensity was 101 (inactive).
With `CC(C)(C)NCC(O)COc1nsnc1N1CCOCC1` (stereo not drawn) [S(-)-Timolol maleate] the H1.0 immunofluorescence intensity was 110 (inactive).
With `CC(O)C1C(=O)N2C(C(=O)O)=C(SC3CNC(C(=O)N(C)C)C3)C(C)C12` (stereo not drawn) [Meropenem] the H1.0 immunofluorescence intensity was 94.3 (inactive).
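Further: TDF is a line of transformed human dermal fibroblasts of mesenchymal origin.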
